In PubChem BioAssay (EPA / NIEHS):
Activity calls are given as the source filed them. Rule for the calls: active = hit-call score of the fitted dose curve at least 0.9, where 1 is the maximum; inactive = score below 0.9.

Each molecule was assayed on Matrix Metallopeptidase 1 (MMP1), MMP1 (gene 4312) (assay: BSK_hDFCGF_MMP1: BioMAP Diversity Plus: hDFCGF Assay for Matrix Metallopeptidase 1 (MMP1) Biomarker Activity (AID 2283064)). Settings: primary human foreskin fibroblasts; actives raise or lower the signal.
Procedure, shortened: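 ELISA read-out of MMP1 from human foreskin fibroblasts (primary skin cells), 24 h post-dose. Gain or loss of signal was fitted bidirectionally versus DMSO negative control; cytotoxicity was checked by SRB in parallel cultures.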
In the case of `O=C(O)CC(O)(CC(=O)O)C(=O)O`, the outcome is reported as “inactive”. `COc1ccc(OC(F)(F)F)cc1CN[C@H]1CCCN[C@H]1c1ccccc1` was tested, and the outcome was “inactive”. With `CS(=O)(=O)c1ccc([C@@H](C[C@H]2CCC(=O)C2)C(=O)Nc2cnccn2)cc1Cl` the outcome was “inactive”. For `O=C1c2c(O)cccc2Cc2cccc(O)c21`, the outcome was “inactive”. For `Cc1c(C)c2c(c(C)c1O)CCC(C)(COc1ccc(CC3SC(=O)NC3=O)cc1)O2` (centres undefined), the AC50 was 24.8 µM (active). With `CCCCC(CC)COC(=O)CCCCCCCC(=O)OCC(CC)CCCC` (centres undefined) the outcome was “inactive”. `C#CC(O)C(CC)CCCC` (centres undefined) was tested, and the outcome was “inactive”. `NCCOCCOCCN` was tested, and the outcome was “inactive”. With `COC(=O)[C@H]1[C@H]2C[C@@H]3c4[nH]c5cc(OC)ccc5c4CCN3C[C@H]2C[C@@H](OC(=O)c2cc(OC)c(OC)c(OC)c2)[C@@H]1OC` the outcome was “inactive”. With `COC(=O)CCC(=O)OC` the outcome was “inactive”. In the case of `CC(=O)O`, the outcome is reported as “inactive”. In the case of `CC(=O)CC(c1ccccc1)c1c(O)c2ccccc2oc1=O` (centres undefined), the outcome is reported as “inactive”. For `CC(=O)O[C@]1(C(C)=O)CC[C@H]2[C@@H]3C=C(Cl)C4=CC(=O)[C@@H]5C[C@@H]5[C@]4(C)[C@H]3CC[C@@]21C`, the outcome was “inactive”. For `c1ccc2occc2c1`, the outcome was “inactive”. In the case of `NC1CCCCC1`, the outcome is reported as “inactive”. For `NC(=Nc1ccccc1)Nc1ccccc1`, the AC50 was 3.71 µM (active). For `CCCCC(CC)COP(=O)(OCC(CC)CCCC)OCC(CC)CCCC` (centres undefined), the outcome was “inactive”. In the case of `O=C(N[C@@H](c1ccccc1)[C@@H]1CCCCN1)c1cccc(C(F)(F)F)c1Cl`, the outcome is reported as “inactive”. `Oc1ccccc1O` was tested, and the outcome was “inactive”. For `CC(=O)[C@@]1(O)CC[C@H]2[C@@H]3CCC4=CC(=O)CC[C@]4(C)[C@H]3CC[C@@]21C`, the outcome was “inactive”. `CCCCOC(=O)CCCCC(=O)OCCCC` was tested, and the outcome was “inactive”. `CCc1nc(N)nc(N)c1-c1ccc(Cl)cc1` was tested, and the outcome was “inactive”. With `CO[C@@H]1COCC[C@@H]1N[C@@H]1CC[C@@](C(=O)N2CCc3ncc(C(F)(F)F)cc3C2)(C(C)C)C1` the outcome was “inactive”. With `O=C1OC(c2ccc(O)cc2)(c2ccc(O)cc2)c2ccccc21` the outcome was “inactive”. For `CN(C)CCCN1c2ccccc2Sc2ccc(Cl)cc21`, the AC50 was 31.5 µM (active). For `Nc1nc(=S)c2[nH]cnc2[nH]1`, the AC50 was 24.8 µM (active). In the case of `CC(C)OC(=O)C(C)(C)Oc1ccc(C(=O)c2ccc(Cl)cc2)cc1`, the outcome is reported as “inactive”. `CCCCC(CC)CO` (centres undefined) was tested, and the outcome was “inactive”. With `CCOCCOCCO` the outcome was “inactive”.
